Measurements taken from PubChem BioAssay (NCI).
The panel holds about 79,000 compounds, 15% with a hit somewhere; the sample as a whole holds those more often. Calls of active or inactive are those of the source. Cut-off read from the data, not from the text of the source: active = growth inhibition above about 70%; inactive = the rest.

Key:
[1] = NCI Yeast Anticancer Drug Screen. Data for the rad52 strain (AID 147);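 note: 0% = growth of vehicle-treated control cultures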; conditions: S. cerevisiae rad52 mutant growth inhibition, hits give high values
Method in brief: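 Yeast strain carrying a DNA damage repair alteration was exposed to test compounds. Growth inhibition was measured relative to vehicle-treated controls.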

[2] = NCI Yeast Anticancer Drug Screen. Data for the wt1 strain (AID 149);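 note: 0% = growth of vehicle-treated wt1 cultures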; conditions: S. cerevisiae wt1 strain (SPY 50644) growth inhibition, hits give high values
Method in brief: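 wt1 yeast, compound-treated; % growth inhibition vs vehicle control.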

[3] = NCI Yeast Anticancer Drug Screen. Data for the rad50EPP+ strain (AID 151);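 note: 0% = growth of vehicle-treated control cultures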; conditions: S. cerevisiae rad50 mutant strain, hits give high values
Method in brief: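 Yeast strain carrying rad50 alteration (rad50EPP+) exposed to compounds; growth inhibition measured relative to vehicle-treated controls.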

[4] = NCI Yeast Anticancer Drug Screen. Data for the mgt1 strain (AID 153); conditions: S. cerevisiae mgt1 mutant growth inhibition, hits give high values
Method in brief: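 Yeast mgt1 strain (DNA repair/cell-cycle alteration panel) exposed to compounds; growth inhibition measured relative to vehicle-treated controls.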

[5] = NCI Yeast Anticancer Drug Screen. Data for the rad50 strain (AID 155);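 note: 0% = growth of vehicle-only cultures of the same strain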; conditions: S. cerevisiae rad50 strain growth inhibition, hits give high values
Method in brief: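 Genetically altered yeast (DNA repair pathway); compound treatment; growth inhibition vs vehicle ctrl.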

[6] = NCI Yeast Anticancer Drug Screen. Data for the mec2-1 strain (AID 157); conditions: S. cerevisiae mec2-1 strain, hits give high values
Method in brief: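 mec2-1 yeast strain, carrying an alteration in DNA damage repair or cell cycle control, was exposed to compounds; growth inhibition was measured relative to vehicle-treated controls.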

[7] = NCI Yeast Anticancer Drug Screen. Data for the rad14 strain (AID 159);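 note: 0% = growth of vehicle-treated control cultures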; conditions: S. cerevisiae rad14 strain growth inhibition, hits give high values
Method in brief: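 Test compounds were applied to a repair-deficient yeast strain. Its growth was then compared with that of cultures given vehicle alone, and inhibition was expressed relative to those controls.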

[8] = NCI Yeast Anticancer Drug Screen. Data for the sgs1 mgt1 strain (AID 161);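 note: 0% = growth of cultures given vehicle only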; conditions: S. cerevisiae sgs1 mgt1 strain, hits give high values
Method in brief: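 Yeast cells carrying a defined DNA-repair defect were exposed to test compounds. Growth inhibition was measured relative to vehicle-treated controls.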

[9] = NCI Yeast Anticancer Drug Screen. Data for the CLN2oe strain (AID 163);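 note: 0% = growth of vehicle-only control cultures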; conditions: S. cerevisiae CLN2oe strain, hits give high values
Method in brief: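 Yeast cells carrying a defined cell-cycle control alteration were exposed to test compounds. Growth inhibition was scored against vehicle-treated control cultures.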

[10] = NCI Yeast Anticancer Drug Screen. Data for the cln2 rad14 strain (AID 165);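 note: 0% = growth equal to vehicle treated cultures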; conditions: S. cerevisiae cln2 rad14 strain, hits give high values
Method in brief: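 Yeast carrying cln2 and rad14 alterations (cell cycle control and DNA damage repair) were exposed to compounds. Growth inhibition was measured against vehicle-treated controls.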

[11] = NCI Yeast Anticancer Drug Screen. Data for the bub3 strain (AID 167); conditions: S. cerevisiae bub3 mutant strain, hits give high values
Method in brief: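 Yeast carrying a defined mutation is treated with each compound, and growth is compared with that of vehicle-exposed cells to give inhibition.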

[12] = NCI Yeast Anticancer Drug Screen. Data for the wt2 strain (AID 169);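 note: 0% = growth of vehicle-treated yeast cultures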; conditions: S. cerevisiae wt2 strain growth inhibition, hits give high values
Method in brief: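 Yeast cells were exposed to test compounds, and growth inhibition was measured relative to vehicle-treated controls.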

[13] = NCI Yeast Anticancer Drug Screen. Data for the mlh1 strain (AID 171);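 note: 0% = growth of vehicle-treated control cultures of the same strain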; conditions: S. cerevisiae mlh1 strain growth inhibition, hits give high values
Method in brief: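 Yeast carrying a defined genetic alteration in DNA damage repair or cell cycle control were exposed to test compounds. Growth inhibition was measured relative to vehicle-treated controls.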

[14] = NCI Yeast Anticancer Drug Screen. Data for the mlh1 rad18 strain (AID 175); conditions: S. cerevisiae mlh1 rad18 strain growth inhibition, hits give high values
Method in brief: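 Growth inhibition of the yeast strain was measured after compound exposure and expressed relative to vehicle-treated controls. The strain carries defined defects in DNA damage repair.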

[15] = NCI Yeast Anticancer Drug Screen. Data for the rad18 strain (AID 177); conditions: S. cerevisiae rad18 mutant growth inhibition, hits give high values
Method in brief: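 Yeast carrying a defined DNA damage repair alteration were exposed to compounds. Growth inhibition was expressed relative to vehicle-treated controls.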

[16] = NCI Yeast Anticancer Drug Screen. Data for the sgs1 strain (AID 173);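 note: 0% = growth of vehicle-only control cultures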; conditions: S. cerevisiae sgs1 mutant, hits give high values
Method in brief: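 Yeast mutant strains carrying defined defects in DNA damage repair or cell cycle control were exposed to test compounds. Growth inhibition was scored against vehicle-treated controls.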

[17] = at 5.0 µM (retest, dose inferred, filed as 0.5)
[18] = at 50.0 µM (retest, dose inferred, filed as 5.0)

Measured: growth inhibition

N#Cc1cc(N(CCCl)CCCl)c([N+](=O)[O-])cc1[N+](=O)[O-]
inactive: [1]; at 1.2 µM 7% | [1]; at 3.7 µM 19% | [1]; at 11.0 µM 28% | [1]; at 33.0 µM 67% | [2]; at 1.2 µM -6% | [2]; at 3.7 µM 4% | [2]; at 11.0 µM -7% | [2]; at 33.0 µM 2% | [2]; at 100.0 µM 58% | [3]; at 1.2 µM 15% | [3]; at 3.7 µM 17% | [3]; at 11.0 µM 11% | [3]; at 33.0 µM 32% | [3]; at 100.0 µM 39% | [4]; at 1.2 µM -2% | [4]; at 3.7 µM -8% | [4]; at 11.0 µM -4% | [4]; at 33.0 µM 28% | [5]; at 1.2 µM -4% | [5]; at 3.7 µM -8% | [5]; [17] 5% | [5]; at 11.0 µM 10% | [5]; at 33.0 µM 40% | [5]; [18] 42% | [5]; at 100.0 µM 65% | [6]; at 1.2 µM 22% | [6]; at 3.7 µM 24% | [6]; [17] -43% | [6]; at 11.0 µM 23% | [6]; at 33.0 µM 28% | [6]; [18] 11% | [6]; at 100.0 µM 67% | [7]; at 1.2 µM 3% | [7]; at 3.7 µM 7% | [7]; at 11.0 µM 19% | [7]; at 33.0 µM 61% | [8]; [17] -19% | [8]; [18] 46% | [9]; at 1.2 µM 2% | [9]; at 3.7 µM 6% | [9]; at 11.0 µM -2% | [9]; at 33.0 µM 14% | [10]; [17] 11% | [10]; [18] 43% | [11]; at 1.2 µM 11% | [11]; at 3.7 µM 10% | [11]; [17] -11% | [11]; at 11.0 µM -7% | [11]; at 33.0 µM 31% | [11]; [18] 40% | [12]; at 1.2 µM 4% | [12]; at 3.7 µM 6% | [12]; at 11.0 µM 8% | [12]; at 33.0 µM 36% | [13]; at 1.2 µM 34% | [13]; at 3.7 µM 4% | [13]; at 11.0 µM 34% | [14]; [17] 21% | [15]; at 1.2 µM 64%
active: [1]; at 100.0 µM 85% | [4]; at 100.0 µM 87% | [5]; at 50.0 µM 87.4% | [6]; at 50.0 µM 88.8% | [7]; at 100.0 µM 88% | [8]; at 50.0 µM 90.3% | [9]; at 100.0 µM 71% | [10]; at 50.0 µM 79.5% | [11]; at 50.0 µM 84.9% | [11]; at 100.0 µM 79% | [12]; at 100.0 µM 80% | [13]; at 33.0 µM 70% | [13]; at 100.0 µM 92% | [14]; [18] 76% | [14]; at 50.0 µM 80.5% | [15]; at 3.7 µM 82% | [15]; at 11.0 µM 89% | [15]; at 33.0 µM 95% | [15]; at 100.0 µM 95%

C[N+](C)(C)CC1CCCC(C[N+](C)(C)C)C1=O (stereo unspecified)
active: [1]; at 100.0 µM 96% | [2]; at 100.0 µM 98% | [3]; at 100.0 µM 99% | [4]; at 100.0 µM 99% | [5]; at 50.0 µM 91.8% | [5]; at 100.0 µM 99% | [6]; at 50.0 µM 99.8% | [6]; at 100.0 µM 98% | [7]; at 100.0 µM 99% | [11]; at 50.0 µM 89.2% | [11]; at 100.0 µM 99% | [13]; at 100.0 µM 99% | [16]; at 100.0 µM 99% | [14]; at 50.0 µM 97.2% | [15]; at 33.0 µM 93% | [15]; at 100.0 µM 98%
inactive: [1]; at 1.2 µM 0% | [1]; at 3.7 µM 1% | [1]; at 11.0 µM 9% | [1]; at 33.0 µM 34% | [2]; at 1.2 µM -1% | [2]; at 3.7 µM 3% | [2]; at 11.0 µM -1% | [2]; at 33.0 µM 13% | [3]; at 1.2 µM -3% | [3]; at 3.7 µM 3% | [3]; at 11.0 µM 13% | [3]; at 33.0 µM 64% | [4]; at 1.2 µM 0% | [4]; at 3.7 µM 2% | [4]; at 11.0 µM 5% | [4]; at 33.0 µM 27% | [5]; at 1.2 µM 2% | [5]; at 3.7 µM -18% | [5]; [17] 1% | [5]; at 11.0 µM 37% | [5]; at 33.0 µM 63% | [5]; [18] 35% | [6]; at 1.2 µM 1% | [6]; at 3.7 µM 5% | [6]; [17] 6% | [6]; at 11.0 µM 10% | [6]; at 33.0 µM 25% | [6]; [18] -19% | [7]; at 1.2 µM -1% | [7]; at 3.7 µM 0% | [7]; at 11.0 µM 8% | [7]; at 33.0 µM 38% | [8]; [17] 3% | [8]; [18] 50% | [8]; at 50.0 µM 68.3% | [9]; at 1.2 µM 0% | [9]; at 3.7 µM 1% | [9]; at 11.0 µM 6% | [9]; at 33.0 µM 12% | [9]; at 100.0 µM 24% | [10]; [17] 6% | [10]; [18] 21% | [10]; at 50.0 µM 25.5% | [11]; at 1.2 µM -1% | [11]; at 3.7 µM 4% | [11]; [17] -45% | [11]; at 11.0 µM 4% | [11]; at 33.0 µM 44% | [11]; [18] 41% | [13]; at 1.2 µM 0% | [13]; at 3.7 µM 3% | [13]; at 11.0 µM 7% | [13]; at 33.0 µM 26% | [16]; at 1.2 µM -1% | [16]; at 3.7 µM 3% | [16]; at 11.0 µM 15% | [16]; at 33.0 µM 64% | [14]; [17] 8% | [14]; [18] 62% | [15]; at 1.2 µM 1% | [15]; at 3.7 µM 13% | [15]; at 11.0 µM 44%
